From ChEMBL document CHEMBL3988442, “University of Dundee, Small-Polar-MMV Screening Library” (2021) come the findings set out here.

The target of one assay is T1, Aspartate--tRNA(Asp/Asn) ligase (Mycobacterium tuberculosis (strain ATCC 25618 / H37Rv)) (UniProt P9WFW3). Also: in the data most compounds retested in dose-response had high values.
T1 sequence (whole entry): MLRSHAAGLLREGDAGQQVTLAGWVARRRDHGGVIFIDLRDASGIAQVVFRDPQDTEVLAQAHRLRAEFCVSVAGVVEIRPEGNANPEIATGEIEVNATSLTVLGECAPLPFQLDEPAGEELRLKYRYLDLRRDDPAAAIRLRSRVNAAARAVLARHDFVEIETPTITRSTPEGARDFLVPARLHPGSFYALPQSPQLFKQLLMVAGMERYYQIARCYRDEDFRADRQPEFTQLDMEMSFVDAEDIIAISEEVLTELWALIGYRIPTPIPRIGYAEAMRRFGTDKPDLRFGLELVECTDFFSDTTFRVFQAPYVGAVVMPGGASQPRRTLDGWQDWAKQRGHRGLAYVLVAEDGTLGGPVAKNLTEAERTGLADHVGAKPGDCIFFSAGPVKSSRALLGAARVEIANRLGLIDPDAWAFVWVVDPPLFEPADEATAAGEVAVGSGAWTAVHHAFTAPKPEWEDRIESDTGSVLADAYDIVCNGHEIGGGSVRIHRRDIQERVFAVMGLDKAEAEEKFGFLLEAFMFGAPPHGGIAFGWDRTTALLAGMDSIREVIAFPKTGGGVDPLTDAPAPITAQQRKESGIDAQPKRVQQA
Briefly: Assay for Asp RNA synthetase-1 from Mycobacterium tuberculosis. Format: functional. The arrangement: scale not given: direction of the effect not stated beside the values. The following applies: 30 µM.
For `Cc1ccc(F)cc1S(=O)(=O)NCc1cccnc1N(C)C`, the Percent Effect turned out to be 4.75%.

Take `CNC(=O)c1cc2c(nc1NCC1CC1)CCN(S(=O)(=O)C1CC1)CC2`: the Percent Effect was found to be 7.68%.

For `CN1CCC(Cc2cc(Nc3ncccn3)ncn2)CC1`, the Percent Effect is 7.7%.

As for `Cc1cccc(Nc2nccnc2C2CCCN2CC(=O)N(C)C)n1` (stereo not given), the Percent Effect was -7.13%.

On to `CC(NC(=O)CSCC#N)c1cccc(NC(=O)c2ccccc2)c1` (stereo not given), for which the Percent Effect was 1.91%.

Regarding `CNC(=O)[C@H]1CO[C@H]2CCN(Cc3ccc4ccccc4n3)C[C@H]2C1`, the Percent Effect came out at 2.46%.

As to `Cc1ccn(-c2ccc(C(=O)N3CCCC(n4ccnc4)C3)cc2)n1` (stereo not given), the Percent Effect is 3.8%.

With `Cc1ccccc1CNC(=O)Cc1c(C)nc2cc(=O)[nH]n2c1C`, the Percent Effect is -0.856%.

As to `C=Cn1ncc(CN2C[C@@H]3CCCN3C[C@@H]2Cc2ccccc2)c1C`, the Percent Effect was -6.18%.

Regarding `COCCN1C[C@H]2CC[C@@]3(N=C(C)N(CC4CC4)C3=O)[C@H]2C1`, the Percent Effect was determined as 4.94%.

Turning to `COc1cc(CC(O)CO)c(OC)c2c1OCO2` (stereo not given), the Percent Effect is -3.19%.

On to `CNc1cncc(C2CCCN2Cc2ccccc2OCC(=O)O)n1` (stereo not given), for which the Percent Effect stood at 4.48%.

Consider `Cc1nccnc1N1CC[C@@H](NC(=O)c2cnccn2)[C@H](O)C1`, for which the Percent Effect came out at 3.96%.

`O=C(NCC1CCS(=O)(=O)C1)c1sccc1-c1ccc(F)cc1` (stereo not given): the Percent Effect is -1.09%.

As to `Cc1ccc(CN2CC[C@H]3C[C@@H](c4nc(C5CC5)cs4)O[C@@H]3C2)o1`, the Percent Effect is 11.7%.

For `Cc1nc(C)n(CC2CCCN(CCOc3cccc(C#N)c3)C2)n1` (stereo not given), the Percent Effect was 2%.

On to `COc1ccc(CNC(=O)NC2CCC(O)CC2)c(C(F)(F)F)c1` (stereo not given), for which the Percent Effect was 2.84%.

As for `O=C(NCCNCC1CNc2ccnn2C1)c1ccc(F)cc1` (stereo not given), the Percent Effect is -3.94%.

Consider `Cc1nn(C)c(C)c1CC(=O)N1CCC(N(C)c2cccnn2)CC1`, for which the Percent Effect was -4.15%.

For `CC(NC(=O)CNCCn1cccn1)c1ccc2c(c1)OCCO2` (stereo not given), the Percent Effect is -3.06%.

As for `COCCO[C@H]1CCN(C(=O)c2ccno2)[C@H]1Cc1cnn(C)c1`, the Percent Effect is -3.56%.

Turning to `CCc1nc(CN(C(C)=O)C2CCN(Cc3cnc(C)cn3)C2)no1` (stereo not given), the Percent Effect was -0.742%.

As to `O=S(=O)(C1CC1)N1CCC2(COCc3cnc(N4CCOCC4)nc32)C1` (stereo not given), the Percent Effect is -2.06%.

Regarding `Cc1nn(C)c2c(N3CCN(C(=O)C4CCC4)CC3)ncnc12`, the Percent Effect is -3.19%.

Regarding `COCCNC(=O)c1cc(S(=O)(=O)N2CCCCC2)cs1`, the Percent Effect worked out at 0.21%.

Turning to `Cn1cnc2c1CCN(Cc1nc(-c3ccsc3)no1)C2`, the Percent Effect is -8.92%.

For the molecule `Cc1ccc([C@@H]2CN(S(=O)(=O)C(C)C)C[C@H]2N(C)C)cc1`, the Percent Effect worked out at 0.183%.

Consider `COc1ccc(C)cc1CN1CCCC1c1noc(C2CC2)n1` (stereo not given), for which the Percent Effect was -4.34%.

Regarding `Cc1nnc(C(C)NCC2(c3ccc(Cl)cc3)CCCC2)o1` (stereo not given), the Percent Effect was found to be 4.47%.

For the molecule `O=C(CCCc1cn[nH]c1)N1CCOCC(O)C1` (stereo not given), the Percent Effect worked out at 5.55%.

Regarding `CCN(Cc1ccc2c(c1)OCO2)C(=O)NC(C)Cn1cccn1` (stereo not given), the Percent Effect was -0.819%.

Regarding `O=C(Cc1ccc2c(c1)OCO2)N1CCN(c2cnccn2)CC1`, the Percent Effect is -3.06%.

As for `COc1cc(NC(=O)Cn2ccc3sc(C)cc3c2=O)cc(OC)c1`, the Percent Effect is -2.26%.

On to `O=C1NCC2(CCCN(CCc3ccccc3)C2)Oc2ccccc21` (stereo not given), for which the Percent Effect was -2.1%.

Regarding `COc1ccc(C2(NC(=O)CCn3cncn3)CCCCC2)cc1`, the Percent Effect was -7.19%.

As for `CC[C@@]1(O)CCN(C(=O)c2ccc(-c3cccc(F)c3)cc2)C[C@H]1O`, the Percent Effect worked out at 3.54%.

In the case of `Cc1nn(C)c(Cl)c1CNCc1ccc(OCC(N)=O)cc1`, the Percent Effect was -2.25%.

Turning to `O=C(CC1CCCC1)NCCn1ccc(-c2ccncc2)n1`, the Percent Effect stood at 7.45%.

Turning to `Cc1nc(C)n(CC2CCCN2CCOc2ccc(C#N)cc2)n1` (stereo not given), the Percent Effect was -3.28%.

`COc1ccc(CNC(=O)NCC2CCOC2)c(C(F)(F)F)c1` (stereo not given): the Percent Effect was -4.04%.

A further assay addresses Shiga toxin 2 (Escherichia coli O157:H7) (UniProt P09385+P09386). Briefly: E. coli 0.157:H7 Shiga Toxin SOP - stx2 screening assay. In kind it is functional. The arrangement: scale not given: direction of the effect not stated beside the values. Conditions: 30 µM.
Regarding `Cc1ccc(F)cc1S(=O)(=O)NCc1cccnc1N(C)C`, the Percent Effect is -16.9%.

Consider `CNC(=O)c1cc2c(nc1NCC1CC1)CCN(S(=O)(=O)C1CC1)CC2`, for which the Percent Effect is -5.47%.

On to `CN1CCC(Cc2cc(Nc3ncccn3)ncn2)CC1`, for which the Percent Effect stood at 7.59%.

As for `Cc1cccc(Nc2nccnc2C2CCCN2CC(=O)N(C)C)n1` (stereo not given), the Percent Effect was -29.9%.

For `CC(NC(=O)CSCC#N)c1cccc(NC(=O)c2ccccc2)c1` (stereo not given), the Percent Effect turned out to be 6.38%.

As for `CNC(=O)[C@H]1CO[C@H]2CCN(Cc3ccc4ccccc4n3)C[C@H]2C1`, the Percent Effect was -3.36%.

Take `Cc1ccn(-c2ccc(C(=O)N3CCCC(n4ccnc4)C3)cc2)n1` (stereo not given): the Percent Effect was -14.7%.

For the molecule `Cc1ccccc1CNC(=O)Cc1c(C)nc2cc(=O)[nH]n2c1C`, the Percent Effect came to 17.8%.

Regarding `C=Cn1ncc(CN2C[C@@H]3CCCN3C[C@@H]2Cc2ccccc2)c1C`, the Percent Effect came out at 2.92%.

As to `COCCN1C[C@H]2CC[C@@]3(N=C(C)N(CC4CC4)C3=O)[C@H]2C1`, the Percent Effect was -12.7%.

Regarding `COc1cc(CC(O)CO)c(OC)c2c1OCO2` (stereo not given), the Percent Effect is -10.5%.

Regarding `CNc1cncc(C2CCCN2Cc2ccccc2OCC(=O)O)n1` (stereo not given), the Percent Effect was determined as 3.64%.

Regarding `Cc1nccnc1N1CC[C@@H](NC(=O)c2cnccn2)[C@H](O)C1`, the Percent Effect was -24.4%.

With `O=C(NCC1CCS(=O)(=O)C1)c1sccc1-c1ccc(F)cc1` (stereo not given), the Percent Effect was -3.87%.

In the case of `Cc1ccc(CN2CC[C@H]3C[C@@H](c4nc(C5CC5)cs4)O[C@@H]3C2)o1`, the Percent Effect is -16.4%.

As to `Cc1nc(C)n(CC2CCCN(CCOc3cccc(C#N)c3)C2)n1` (stereo not given), the Percent Effect amounted to 12.2%.

As for `COc1ccc(CNC(=O)NC2CCC(O)CC2)c(C(F)(F)F)c1` (stereo not given), the Percent Effect is 3.3%.

As for `O=C(NCCNCC1CNc2ccnn2C1)c1ccc(F)cc1` (stereo not given), the Percent Effect is -25.2%.

On to `Cc1nn(C)c(C)c1CC(=O)N1CCC(N(C)c2cccnn2)CC1`, for which the Percent Effect was 27.2%.

On to `CC(NC(=O)CNCCn1cccn1)c1ccc2c(c1)OCCO2` (stereo not given), for which the Percent Effect is 8.04%.

Turning to `COCCO[C@H]1CCN(C(=O)c2ccno2)[C@H]1Cc1cnn(C)c1`, the Percent Effect is -13.7%.

As for `CCc1nc(CN(C(C)=O)C2CCN(Cc3cnc(C)cn3)C2)no1` (stereo not given), the Percent Effect is -16.6%.

Regarding `O=S(=O)(C1CC1)N1CCC2(COCc3cnc(N4CCOCC4)nc32)C1` (stereo not given), the Percent Effect is -56.7%.

Take `Cc1nn(C)c2c(N3CCN(C(=O)C4CCC4)CC3)ncnc12`: the Percent Effect is -37.9%.

Regarding `COCCNC(=O)c1cc(S(=O)(=O)N2CCCCC2)cs1`, the Percent Effect is -0.342%.

Consider `Cn1cnc2c1CCN(Cc1nc(-c3ccsc3)no1)C2`, for which the Percent Effect was -33%.

`Cc1ccc([C@@H]2CN(S(=O)(=O)C(C)C)C[C@H]2N(C)C)cc1`: the Percent Effect amounted to 12.9%.

Turning to `COc1ccc(C)cc1CN1CCCC1c1noc(C2CC2)n1` (stereo not given), the Percent Effect was -3.88%.

`Cc1nnc(C(C)NCC2(c3ccc(Cl)cc3)CCCC2)o1` (stereo not given): the Percent Effect is 3.13%.

For the molecule `O=C(CCCc1cn[nH]c1)N1CCOCC(O)C1` (stereo not given), the Percent Effect stood at 5.53%.

As to `CCN(Cc1ccc2c(c1)OCO2)C(=O)NC(C)Cn1cccn1` (stereo not given), the Percent Effect is -12.4%.

In the case of `O=C(Cc1ccc2c(c1)OCO2)N1CCN(c2cnccn2)CC1`, the Percent Effect was found to be 19%.

Turning to `COc1cc(NC(=O)Cn2ccc3sc(C)cc3c2=O)cc(OC)c1`, the Percent Effect amounted to 0.557%.

As to `O=C1NCC2(CCCN(CCc3ccccc3)C2)Oc2ccccc21` (stereo not given), the Percent Effect is -68.8%.

In the case of `COc1ccc(C2(NC(=O)CCn3cncn3)CCCCC2)cc1`, the Percent Effect came out at 1.34%.

As for `CC[C@@]1(O)CCN(C(=O)c2ccc(-c3cccc(F)c3)cc2)C[C@H]1O`, the Percent Effect amounted to 5.77%.

For the molecule `Cc1nn(C)c(Cl)c1CNCc1ccc(OCC(N)=O)cc1`, the Percent Effect was -17.5%.

Turning to `O=C(CC1CCCC1)NCCn1ccc(-c2ccncc2)n1`, the Percent Effect was found to be 3.58%.

`Cc1nc(C)n(CC2CCCN2CCOc2ccc(C#N)cc2)n1` (stereo not given): the Percent Effect is -0.486%.

Take `COc1ccc(CNC(=O)NCC2CCOC2)c(C(F)(F)F)c1` (stereo not given): the Percent Effect is -3.72%.
